# High-throughput results from PubChem BioAssay.
# CBFb RUNX1 block – CBF-beta/RUNX1 interaction disruption; Q01196+Q13951; AlphaScreen CBFb-His/RUNX1-biotin binding, biochemical; Potency, µM (titrated, usually from 59.8 µM), for the others: at the top dose activity, negative = inhibition, hits mostly inhibitors; 230,000 tested, under 10 active; AID 1477; note: % of control where 0% means no effect
#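 CBFb-His/RUNX1-biotin, 30 nM each, preincubated 20 min RT; compound 15 min RT; Ni + streptavidin beads 50 ng each, 90 min RT; AlphaScreen read.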
# D3 antag – antagonists of human D3 dopamine receptor. P35462. D3R cells, DiscoveRx beta-arrestin luminescence, antagonist mode; stronger effect = lower value. max response, negative = inhibition, %. 2.5% of 360,000 active; in the data active = max response below about -50%; inconclusive = no clear call, values can overlap the other calls; note: % is set by controls: 0 for no effect and ±100 for the full control effect
# Target sequence (P35462 whole entry, looked up): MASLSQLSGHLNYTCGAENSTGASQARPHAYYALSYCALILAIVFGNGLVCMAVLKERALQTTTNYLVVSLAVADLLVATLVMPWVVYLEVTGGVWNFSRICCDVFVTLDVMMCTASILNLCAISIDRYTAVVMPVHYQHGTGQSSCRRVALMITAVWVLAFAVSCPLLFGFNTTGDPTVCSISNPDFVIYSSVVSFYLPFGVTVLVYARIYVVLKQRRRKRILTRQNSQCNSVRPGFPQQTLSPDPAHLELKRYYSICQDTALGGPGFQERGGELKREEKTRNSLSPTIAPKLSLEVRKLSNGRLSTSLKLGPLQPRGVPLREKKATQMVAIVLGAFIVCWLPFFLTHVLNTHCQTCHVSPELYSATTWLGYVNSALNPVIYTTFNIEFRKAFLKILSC
#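 Cells plated overnight at 1500 cells/well, then exposed to library compounds with dopamine controls for 90 minutes at 37 degrees C. DiscoveRx reagent added for 30–60 minutes at room temperature; luminescence read, quantitative HTS format.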
# PTHR1 ag – activates the human parathyroid hormone receptor PTHR1. HEK293 GP2 PTHR1 cells, GloSensor cAMP luminescence, 1 h. Potency, µM (top dose mostly 115 µM), for the others: at the top dose activation, hits mostly activators. 0.075% of 410,000 active. Q03431; note: potency is the fitted concentration of half-maximal effect; nearly all actives have a fitted effect of over 55% in size
#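 HEK-293-derived GP2 cells expressing PTHR1 and a GloSensor cAMP reporter, 3,000/well, plated overnight, given luciferin plus IBMX (each 0.5 mM as added) for 1 h at 37 °C, then compound for 1 h at 37 °C. Luminescence was read after 15 min at room temperature.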
# MBNL1-CUG inh – MBNL1-poly(CUG) RNA binding inhibition | Q9NR56 | TR-FRET MBNL1-His/biotin-(CUG)12 binding, 665/545 ratio | Potency, µM (highest dose often 57.5 µM), for the others: at the top dose activity change, negative = inhibition, hits mostly inhibitors | 0.036% of 280,000 active | AID 2675; active = well fitted inhibition curve with a large enough effect in the signal ratio, with a control signal flat, not every such curve was filed as active; inconclusive = small, poorly fitted or top-dose-only effect, or effect the other way, or a change in a side signal; inactive = no such curve, though single readings can be large or run the other way; the % refers to the signal ratio; note: potency is the fitted concentration of half-maximal effect; % is set by controls: 0 for no effect and ±100 for the full control effect
#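 His-tagged MBNL1 binding to biotinylated (CUG)12 RNA was measured by TR-FRET using terbium anti-His antibody (0.055 ng/ul final) and streptavidin-XL665 (5 nM final). Compounds were titrated 92 nM to 58 uM; 60 min at room temperature.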
# D3 ag – activates the human D3 dopamine receptor; AID 652048; P35462; max activation, %; D3R DiscoveRx beta-arrestin cells, luminescence, 90 min; 0.58% of 410,000 active; in the data active = max activation above about 30%; note: 0% is about no effect
#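 Agonist mode: compounds and dopamine controls were applied to plated cells for 90 min at 37 degrees C after an overnight attachment at 1500 cells/well. Luminescent read-out followed 30 - 60 minutes at room temperature with DiscoveRx detection reagent.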
# a7 integrin act – activates integrin-mediated alleviation for muscular dystrophy; alpha7betagal myoblasts, beta-gal FDG fluorescence, 48 h; AID 624291; Potency, µM (doses to about 38.3 µM), for inactives: at the top dose activation, most hits filed as activators; 0.064% of 350,000 active;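 note: potency is the fitted concentration of half-maximal effect; 100% = response of the positive control SU9516; nearly all actives have a fitted effect of over 60% in size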
#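 Alpha7betagal+/- myoblasts (passage 13) were plated 16-24 hr, then exposed to compounds (1:260 dilution of DMSO stock) for 48 hours at 37C. After MPER lysis, β-galactosidase reporter activity was read as FDG fluorescence (ex 480/em 540) after 30 minutes.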
# * hit, by the source's call; i = inactive; ? = inconclusive; . = not tested or not shown; ! = repeats disagree; [ ] = remark or other dose. An excerpt weighted towards active compounds, which were near 2.8% of everything screened. Unless noted, calls come from the whole dose curve; as a rule, active = well fitted curve in the direction sought with a large enough effect; inconclusive = small, poorly fitted or top-dose-only effect, or another doubt; inactive = no such curve, though single readings can be large; an effect the other way counts as inactive or inconclusive.
SMILES,CBFb RUNX1 block,D3 antag,PTHR1 ag,MBNL1-CUG inh,D3 ag,a7 integrin act
NC(=O)C1(N2CCCCC2)CCN(Cc2ccccc2)CC1,8%,-68*,24%[57.5 µM],2%,-29,19%
CCOC(=O)[C@]12Cc3cc(Cl)ccc3[C@H]1N(C1CCCCC1)C(=O)c1cc(OC)ccc12,.,-123*,-94%,.,-13,.
Cc1nc2c(=O)n(C)c(=O)nc-2n(C)n1,10%,-98*,-31%,?,-28,-50%
CC(C)C[C@H]1C(=O)N2CCC[C@H]2[C@]2(O)O[C@](NC(=O)[C@@H]3C=C4c5cccc6[nH]cc(c56)C[C@H]4N(C)C3)(C(C)C)C(=O)N12,.,-76*,-20%,.,-9,.
CCOC(=O)[C@]12Cc3ccc(C)cc3[C@H]1N(C1CCCCC1)C(=O)c1ccccc12,.,-73*,-58%,.,-9,.
CCOc1ccc(CN2CCCC(C(=O)c3ccccc3OC)C2)cc1 (stereo unspecified),.,-81*,i,-3%,-23,2%
O=C(O)CCCC[C@@H]1SC[C@H]2NC(=O)N[C@@H]12,13µM*,.,.,.,.,.
CC(C)(C)n1nnnc1C(c1ccccc1)N1CCC2(CC1)C(=O)NCN2c1ccccc1 (stereo unspecified),.,-67*,-14%,.,-12,.
COc1ccccc1N1CCN(Cc2c(F)cccc2Cl)CC1,-5%,0,-35%,-21%,-3,7%
CN(C)C(=O)Oc1c(Cl)cc(Cl)c2cccnc12,5%,-14,i,10%,4,-11%
Cc1cc2ccccc2n1-c1ccc(C(=O)N2CCC(C(=O)NCc3ccc(Cl)cc3)CC2)s1,.,.,-65%,.,-6,.
COC(=O)C1=C(c2cccc(OCc3ccccc3)c2)C[C@@H]2CC[C@H]1N2C(=O)NCc1ccccc1OC,.,-52*,9%,.,-20,-13%
O=C(c1ccccc1)C(CN1CCCC1)c1ccccc1 (stereo unspecified),6%,-56*,-38%,-5%,-9,-52%
COC(=O)C1CN(C#N)N(c2ccc(Cl)cc2)C12c1ccccc1-c1ccccc12 (stereo unspecified),11%,-76*,-26%,?,-4,-58%
O=[N+]([O-])c1ccccc1-c1ccccc1,24%[21.7 µM],.,.,.,.,.
C[C@@H]1C(=O)O[C@H]2C[C@@]34[C@H]5C[C@@H](C(C)(C)C)[C@]36[C@@H](OC(=O)[C@@H]6O)O[C@@]4(C(=O)O5)[C@]21O,.,-4,i,-3%,-15,10%
Cn1c(=O)oc2cc(S(=O)(=O)N3CCCC(C(=O)N4CCN(c5ccc(Cl)cc5)CC4)C3)ccc21 (stereo unspecified),.,.,-46%,.,1,.
CC(C)C[C@H]1C(=O)N2CCC[C@H]2[C@]2(O)O[C@](NC(=O)[C@@H]3C=C4c5cccc6[nH]c(Br)c(c56)C[C@H]4N(C)C3)(C(C)C)C(=O)N12,-25%,.,.,.,39*,.
Cc1cccc(CN2CCc3nc(N4CCN(c5ccccn5)CC4)ncc3C2)c1,.,.,-82%,.,-23,.
CN1/C(=C\C=C2C(=O)NC(=O)NC2=O)C(C)(C)c2ccccc21,-6%,1,-54%,?,1,-3%
COc1ccccc1OC(=O)Oc1ccccc1OC,.,-11,-4%,.,4,-38%
Cn1c(=O)oc2cc(S(=O)(=O)Nc3cccc([N+](=O)[O-])c3)ccc21,.,-88*,-3%,?,-28,8%
COC(=O)C1=C(C(=O)OC)SC2(S1)C(C(=O)OC)=C(C(=O)OC)Sc1c2ssc1=O,.,-96*,-36%,.,-10,-58%
CC(C)N1CCN(Cc2cccc([N+](=O)[O-])c2)CC1,2%,?,i,-4%,-12,12%
O=C(N/N=C/c1c(O)n(CCC2=CCCCC2)c(=S)[nH]c1=O)c1ccccc1,?,?,i,5%,-1,20%
SMILES,CBFb RUNX1 block,D3 antag,PTHR1 ag,MBNL1-CUG inh,D3 ag,a7 integrin act
CN1c2ccc([N+](=O)[O-])cc2CC2(C(=O)NC(=O)N(c3ccc(Br)cc3)C2=O)C1c1ccccc1 (stereo unspecified),-17%,-51*,-15%,17%,-6,20%
CCn1ccnc1CN1CCCC(C(=O)c2cc(F)ccc2OC)C1 (stereo unspecified),-8%,-11,-17%,-15%,-14,-5%
COc1ccc2c(c1OC)CN1CCc3cc4c(cc3C1C2)OCO4 (stereo unspecified),.,-106*,-49%,2%,-2,0%
CCCCCc1cc(O)c2c(c1)OC(C)(C)[C@@H]1CCC(C)=C[C@@H]21,.,.,.,.,8,.
CCCCCOC(=O)c1ccccc1C(=O)OCCCCC,29%[21.7 µM],.,.,.,.,.
Cc1ccc(N2C(=O)NC(=O)/C(=C\C=C\c3ccco3)C2=O)cc1,-29%,-16,-24%,6%,-4,-39%
COc1cc2c(cc1OC)-c1c(OC)c(OC)cc3c1[C@H](C2)N(C)CC3,6%[2.36 µM],-59*,i,-11%,-41,11%
ClC1=C(Cl)[C@]2(Cl)[C@@H]3[C@@H]4C[C@@H]([C@H]5O[C@@H]45)[C@@H]3[C@@]1(Cl)C2(Cl)Cl,.,.,.,.,-6,.
COC1CC2C=C(C)C=CC=CC(=O)NC(c3ccccc3)CC=CCCC(O)CC(=O)C2=C1O (stereo unspecified),.,-85*,-56%,.,11,.
O=C(Nc1ccc(Cl)c(C(F)(F)F)c1)NC1CC2CCCC(C1)N2Cc1ccccc1 (stereo unspecified),0%,-84*,-15%,-6%,-19,-66%
Cc1ccc(C(=O)N[C@@H](C)CN2C3=NC[C@H](Cc4ccccc4)N3C[C@H]2Cc2ccc(O)cc2)cc1Br,-6%,-27,-32%,-18%,-23,-39%
CN1CCN(CCOC2c3ccccc3CSc3ccc(Cl)cc32)CC1 (stereo unspecified),-8%,-90*,i,-2%,-33,-27%
O=C1C(=O)c2cccc3cccc1c23,5%,-59*,i,29%[11.5 µM],-18,-4%
Clc1ccc([C@@H](OCCN2CCCCC2)c2ccccc2)cc1,2%[21.7 µM],.,.,.,.,.
CC[C@@H](CO)NC(=O)[C@@H]1C=C2c3cccc4[nH]cc(c34)C[C@H]2N(C)C1,?,-17,i,.,33*,.
CCOC(=O)C1(c2ccccc2)CCN(CCC(C#N)(c2ccccc2)c2ccccc2)CC1,.,-72*,i,.,-77,.
Cc1nc2cc(OC(=O)N(C)Cc3cccc(-c4ccncc4)c3)ccc2s1,.,128,-66%,.,33*,.
Cc1cccc(NC(=O)Cn2cc(C(=O)C3CC3)c3ccccc32)c1C,.,19,-25%,4%,3,-59%
N[C@@H](Cc1ccc(Oc2cc(I)c(O)c(I)c2)c(I)c1)C(=O)O,.,.,.,.,-11,.
